TDP1 cell noCPT: qHTS for Inhibitors of human tyrosyl-DNA phosphodiesterase 1 (TDP1): qHTS in cells in absence of CPT. DT40 Tdp1-/- hTDP1 cells, no CPT, ATP luminescence, 48 h. Potency, µM (series often up to 46.2 µM), for inactives: at the highest dose activity change, negative = growth inhibition, hits mostly inhibitors. 420,000 compounds, 15% hits; note: % is set by controls: 0 for no effect and ±100 for the full control effect; nearly all actives have a fitted effect of over 55% in size
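Luminescent ATP content (CellTiter-Glo) served as the growth readout. Knockout chicken DT40 cells expressing human TDP1 were exposed to compounds without camptothecin for a minimum 48 hr at 37 °C.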
S2 tox: Viability Counterscreen for Primary qHTS for Inhibitors of ATXN expression. S2 cells (HEK-293 line with an ATXN2-luciferase reporter) viability, CellTiter-Fluor protease fluorescence, 24 h. Potency, µM (titrated, usually from 56.7 µM), hits mostly cytotoxic. 400,000 compounds, 0.49% hits. AID 651635, 2014; note: nearly all actives have a fitted effect of over 40% in size
HepG2 viability: qHTS for Inhibitors of TGF-b: Cytotox Counterscreen; Potency, µM (titrated, usually from 46.1 µM), without a hit: top-dose activity change, negative = cytotoxicity, most hits filed as cytotoxic; HepG2 CAGA-GFP viability, ATP luminescence, 18 h; AID 588856, 2011; 410,000 compounds, 0.76% hits
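CellTiter-Glo luminescence gave cytotoxicity after 18 hours at 37 degrees C. The cells were HepG2 CAGA-GFP in 1% FBS DMEM, stimulated with 500 pg/mL TGF-beta after compound addition. %Activity was normalised to no-cell wells (complete cell-killing) and DMSO (no toxicity), and curves were fitted and classified.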
TGFb inhibitor: qHTS for Inhibitors of TGF-b | HepG2 CAGA-GFP TGF-b/SMAD3 reporter, GFP fluorescence, 18 h; TGF-beta stimulated, 500 pg/mL final | Potency, µM (highest dose often 46.1 µM), for the others: at the highest dose activity, negative = inhibition, most hits filed as inhibitors | 410,000 compounds, 1.2% hits | AID 588855, 2011; note: % is set by controls: 0 for no effect and ±100 for the full control effect; nearly all actives have a fitted effect of over 65% in size
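Per well, imaged GFP fluorescence of HEPG2 CAGA-GFP cells gives the signal; cells get compound, then TGF-beta (500 pg/mL final), 18 h at 37 degrees C; %Activity versus -TGF-beta and +DMSO controls.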
ATXN2 expr inh: Primary qHTS for Inhibitors of ATXN expression | 360,000 compounds, 0.72% hits | AID 1745845, 2022 | Potency, µM (titrated, usually from 57 µM), for the others: top-dose activity change, negative = inhibition, hits mostly inhibitors | HEK-293 ATXN2-luciferase reporter, luminescence, 24 h; note: % is set by controls: 0 for no effect and ±100 for the full control effect; nearly all actives have a fitted effect of over 55% in size
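qHTS (up to 57 uM final) was run with 24 h compound exposure of reporter cells at 37 °C. Each well was multiplexed: SteadyGlo luminescence measured ATXN2-luciferase expression after a fluorogenic Gly-Phe-AFC viability readout (25 uM final).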
DT40 TDP1 CPT: qHTS for Inhibitors of human tyrosyl-DNA phosphodiesterase 1 (TDP1): qHTS in cells in presence of CPT | chicken DT40 Tdp1-/-;hTDP1 cells + 20 nM CPT, ATP luminescence, 48 h | Potency, µM (series often up to 46.2 µM), for the others: at the top dose activity change, negative = growth inhibition, most hits filed as inhibitors | 420,000 compounds, 12% hits | AID 686979, 2013; note: % is set by controls: 0 for no effect and ±100 for the full control effect; nearly all actives have a fitted effect of over 55% in size
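Cell growth measured by CellTiter-Glo luminescence after a minimum 48 h, 37 C compound exposure with 20 nM CPT in Tdp1-knockout DT40 cells stably expressing hTDP1, seeded 400/well; qHTS titration format.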
Numbers without * were called inactive; i = inactive; ? = inconclusive; / = no result given; ! = not confirmed by another sample; [ ] = dose if it differs, or a comment. Rows were chosen to be rich in hits. Some 17% of all compounds tested hit in one or more screens of this group. Calls come from the whole dose curve; as a rule, active = well fitted curve in the direction sought with a large enough effect; inconclusive = small, poorly fitted or top-dose-only effect, or another doubt; inactive = no such curve, though single readings can be large; an effect the other way counts as inactive or inconclusive. Potency is the fitted concentration of half-maximal effect.

SMILES	TDP1 cell noCPT	S2 tox	HepG2 viability	TGFb inhibitor	ATXN2 expr inh	DT40 TDP1 CPT
COc1ccc(C(=O)COC(=O)c2sccc2C)cc1OC	?	?	-19%	23%	/	4%
O=C(Cn1nc(C(=O)O)c2ccccc2c1=O)Nc1cccc(S(=O)(=O)N2CCCC2)c1	10%	i	-10%	1%	-9%	14%
CCC(=O)N1c2ccc(S(=O)(=O)N(CCO)Cc3ccccc3)cc2CC1C (stereo not drawn)	-20%	i	2%	4%	-5%	?
Cc1ccc(N(C)S(=O)(=O)c2ccc3c(c2)CC(C)N3C(=O)C2CC2)cc1 (stereo not drawn)	?	i	20%	-2%	-15%	?
Cc1cc(-c2ccc(N=Nc3c(S(=O)(=O)O)cc4cc(S(=O)(=O)O)cc(N)c4c3O)c(C)c2)ccc1N=Nc1c(S(=O)(=O)O)cc2cc(S(=O)(=O)O)cc(N)c2c1O	9.4µM*	/	/	/	/	9.4µM*
COc1ccc(NS(=O)(=O)c2ccc3ccccc3c2)c2ncccc12	6.5µM*	i	-15%	?	-31%	8.2µM*
COc1ccc(N(C(=O)c2ccccc2)S(=O)(=O)c2ccc3c(c2)n(C)c(=O)n3C)cc1	?	i	-14%	-2%	2%	?
Cc1ccccc1Nc1nnc(-c2ccc(C)c(S(=O)(=O)N3CCOCC3)c2)c2ccccc12	16µM*	i	12%	6%	5%	?
Cc1cccc(Nc2cc(C)c3c(O)cccc3n2)c1C	23µM*	?	-87%	?	2%	21µM*
CCCCN(CC)Cc1ccc(CNC(=S)Nc2c(C)cc(C)cc2C)o1	?	?	-22%	-4%	-13%	2%
Clc1ccc2nc(-c3ccccc3)c(CC3CCCCC3)n2c1	?	i	-15%	-24%	28%	?
CCN(CCCNC(=O)c1cc(Nc2ccccc2OC)nc2ccccc12)c1cccc(C)c1	7.3µM*	/	-2%	?	4%	21µM*
Cc1nc2c(-c3ccc(F)cc3)c(C)[nH]n2c(=O)c1Cl	?	i	-48%	?	-32%	?
COc1cccc(-c2nn3c(-c4ccccn4)nnc3s2)c1	?	i	-8%	-4%	0%	?
COc1ccc(NC(=O)C2CCN(S(=O)(=O)c3ccc4c(c3)CC(C)N4C(C)=O)CC2)cc1OC (stereo not drawn)	?	i	-37%	18%	/	?
Cc1[nH]c2ccc(C(=O)NC3CCC(C)CC3)cc2c1C (stereo not drawn)	12µM*	i	-12%	9%	/	?
N#Cc1c(-c2ccncc2)c2c([nH]c1=S)CCCC2	-5%	i	5%	3%	-16%	2%
COc1ccc(C(=O)N2c3ccc(F)cc3CCC2C)cc1OC (stereo not drawn)	?	i	-5%	-3%	-7%	?
O=C(Nc1ccccc1C(=O)NC(Cc1ccccc1)C(=O)O)c1ccccc1 (stereo not drawn)	-3%	i	-4%	-1%	9%	-7%
Nc1cccc2c1C(=O)N(CC(=O)NC13CC4CC(CC(C4)C1)C3)C2=O	-2%	/	0%	1%	-12%	-8%
O=C(O)c1cc(S(=O)(=O)N2CCCc3ccccc32)ccc1Cl	0%	i	7%	39%	15%	-8%
CCOc1ccc(C(=O)NCc2nnnn2-c2ccc(C)c(C)c2)cc1OCC	-23%	/	-23%	0%	/	-24%
COc1ccc(CN=Cc2[nH]c3ccc(Br)c(Cl)c3c2O)cc1	?	i	-40%	-17%	-31%	?
Cc1ccc(C(=O)Nc2ccncc2)cc1[N+](=O)[O-]	0.73µM*	i	-35%	-17%	-8%	?
CCc1cc[n+](C(C(=S)Nc2cccc(C)c2)=C([O-])c2ccc(C)c([N+](=O)[O-])c2)cc1	/	i	-3%	-9%	-10%	16µM*
SMILES	TDP1 cell noCPT	S2 tox	HepG2 viability	TGFb inhibitor	ATXN2 expr inh	DT40 TDP1 CPT
Cc1ccccc1NC(=O)c1ccc(NS(=O)(=O)c2cc(C(C)(C)C)cc(C)c2C)cc1	15µM*	i	10%	?	-20%	?
CC1CCC(C(C)C)C(OC(=O)Cn2c(-c3ccccc3)[n+](C)c3ccccc32)C1 (stereo not drawn)	0.46µM*	?	-53%	5.6µM*!	?	0.52µM*
COc1ccccc1CNC(=O)c1ccc2c(c1)CCN2S(=O)(=O)c1ccc(Cl)cc1	?	i	-11%	2%	0%	-28%
CC(=O)c1c(C)[nH]c(C(=O)OCC(=O)c2ccc(C)s2)c1C	18µM*	i	-14%	-8%	1%	23µM*
CC(NC(=O)c1ccc2c(c1)OCO2)C(c1cccs1)N1CCN(c2ccccc2)CC1 (stereo not drawn)	18µM*	i	15%	8%	-22%	?
COCCCn1c(=O)c2ccccc2n(CC(=O)N2CCCc3ccccc32)c1=O	?	?	2%	0%	-11%	26µM*
NC(=O)c1c(NC(=O)CS(=O)(=O)c2ccc(Cl)cc2)sc2c1CCCCC2	16µM*	/	-49%	0%	/	23µM*
CN(C)C(=O)CCc1ccc2c3c([nH]c2c1)[C@]1(C)[C@@H](C(=O)N2CCCCC2)C[C@H](CC(=O)NCc2cccc(C(F)(F)F)c2)C(=O)N1CC3	21µM*	?	-5%	?	-17%	21µM*
Cc1ccc(NC(=O)c2nc[nH]c2C(=O)NCCCCCCNC(=O)c2[nH]cnc2C(=O)Nc2ccc(C)cc2)cc1	?	i	1%	6%	2%	?
CN1CCN(C(c2cccnc2)c2ccc3cccnc3c2O)CC1 (stereo not drawn)	16µM*	i	-36%	-19%	1%	?
COc1ccc(S(=O)(=O)N2CCCCC2)cc1NC(=O)c1cncc(Br)c1	7%	i	10%	1%	9%	-22%
Clc1ccc(-c2noc3ncnc(NCCc4ccccc4)c23)cc1	?	i	-31%	-4%	9%	?
O=C(NCc1ccco1)c1cnn2c1NC(c1ccccc1)CC2C(F)(F)F (stereo not drawn)	-12%	i	0%	19%	-18%	18µM*
Cc1sc2nc(C(C)Nc3ccccc3N3CCOCC3)[nH]c(=O)c2c1C (stereo not drawn)	15µM*	?	4%	?	-3%	?
CCOc1ccc(C2C(C(=O)Nc3ccc(OC)cc3)=C(C)Nc3nc(SCc4ccc(Cl)cc4)nn32)cc1 (stereo not drawn)	-23%	i	5%	3%	9%	-1%
O=[N+]([O-])c1ccc(-c2nc(Nc3cccc(O)c3)c3ccccc3n2)cc1	4.1µM*	/	-124%	?	/	16µM*

Compound activity as filed in PubChem BioAssay.
